Measured values: PubChem BioAssay (EPA / NIEHS)
Activity calls are given as the source filed them. The calls were made as follows: active = hit-call score of the fitted dose curve at least 0.9, where 1 is the maximum; inactive = score below 0.9.

Read-out: Early growth response protein 1 (EGR1) transcription factor, EGR1 (gene 1958)
Test: LTEA_HepaRG_EGR1: Life Technologies and Expression Analysis (LTEA) Assay for Early growth response protein 1 (EGR1) transcription factor using HepaRG (AID 2283490)
Settings: mRNA level, 48 h; actives raise or lower the signal
Description: LTEA_HepaRG is a cell based, multiplexed-readout assay that uses HepaRG, a human liver cell line, with measurements taken at 48 hours after chemical dosing on a 96-well plate.LTEA_HepaRG_EGR1 is one of 102 assay component(s) measured in the LTEA HepaRG cell culture assay. It is a marker of Cell proliferation, survival, death.Data from the assay component LTEA_HepaRG_EGR1 was analyzed into 1 endpoint. This assay endpoint, LTEA_HepaRG_EGR1, was analyzed with bidirectional fitting relative to DMSO as the negative control and baseline of activity. Using a type of inducible reporter, measures of mRNA induction for gain or loss-of-signal activity can be used to understand regulation of transcription factor activity. To generalize the intended target to other relatable targets, this assay endpoint is annotated to the dna binding intended target family, where the subfamily is zinc finger.
A total of 1060 chemcials from the ToxCast library were tested in eight-point concentration-response experiments. Cell culture and cytotoxicity assays were conducted at Thermo Fisher Scientific's Custom Services facility (Madison, WI). A single lot of human HepaRG cells (Thermo Fisher Scientific, Frederick, MD) was used for the cell culture experiments. 96-well format collagen type I coated plates of human HepaRG cells were prepared using established methods. Briefly, cryopreserved HepaRG cells were thawed, plated at a density of approximately 100,000 cells/well in HepaRG Thaw, Plate, and General Purpose media (HPRG770, Thermo Fisher Scientific), and incubated for 48 hours. 0.5% DMSO was selected as vehicle control to balance the requisite need of DMSO in HepaRG cultures to maintain differentiation (for example, baseline metabolism, proportions of hepatocytes vs. cholangiocytes), while enabling further hepatic receptor pathway activation (for example, PXR and CAR) in response to chemical exposure. 48 hours after plating, the culture medium was replaced with HepaRG Serum-Free Incudtion Media. Cells were exposed to each test chemical in duplicate and maintained in CO2 incubators for another 48 hours. Chemical plates were thawed to room temperature and 200x concentrations of treatment groups were prepared. 8-point conentration-reponse curves were made with the highest exposure at 100 uM, followed by half-log dilutions, all in 0.5% DMSO. Each test plate contained variouse controls, induction positive controls (1mM phenobarbital), cytotoxicity positive controls ([…] aflatoxin B1), vehicle controls (0.5% DMSO), and total lysis controls (0.5% DMSO). Cell morphology images were taken using an Essen IncuCyte FLR automated microscope, with six 96-well plates imaged in about 24 minutes. Images were captured and exported and JPEG files. Spent culture media was transfered to black-well plates for the LDH assay, and remaining media was sorted at -80 C for later use. Cells were treated with RLT buffer and frozen until shipped for gene expression analysis. Total RNA was isolated from the cell suspension in 75 uL of Buffer RLT (Qiagen, Germantown, MD 20874) by Quintiles/Expression Analysis (Durham, NC) using a custom isolation procedure. Total RNA from each plate well was transferred to a preamplification plate. Fluidigm's 96.96 Dynamic ArrayTM (Fluidigm, Amsterdam, the Netherlands) technology was used for gene expression analyses by quantitative reverse transcription polymerase chain reaction (qRT-PCR, performed by Quintiles/Expression Analysis, Durham, NC)89. Standard TaqManTM Assays (Applied Biosystems/ThermoFisher Scientific, Foster City, CA) were used to assess the expression of 93 genes selected based on their selectivity and sensitivity to important hepatic receptors known to be modulated by environmental chemicals; importance in human hepatocyte functionality; and hepatotoxicity. […]

Row | SMILES | outcome | AC50
1 | NNC(=O)c1ccncc1 | inactive | –
2 | Cn1c(=O)c2[nH]cnc2n(C)c1=O | inactive | –
3 | OC(Cn1cncn1)(Cn1cncn1)c1ccc(F)cc1F | inactive | –
4 | OCc1ccccc1 | inactive | –
5 | CCOC(N)=O | inactive | –
6 | CCCCCCCCCC | inactive | –
7 | O=C(O)c1cccc(C[C@@H]2COc3ccc(OCc4nc5cc(F)ccc5s4)cc3[C@@H]2O)c1 | inactive | –
8 | C[C@@H](Oc1ccc(CNC(=O)c2cccnc2Oc2ccc3c(c2)OCO3)c(F)c1)C(=O)O | inactive | –
9 | c1ccc2c(c1)-c1cccc3c1c-2cc1ccccc13 | – | 404 nM (active)
10 | OCC(CO)(CO)CO | inactive | –
11 | CCCCCCCC1CCC(=O)O1 (stereo not given) | inactive | –
12 | C=CN1CCCC1=O | inactive | –
13 | CCc1ccc(O)c(C(C)(C)C)c1 | inactive | –
14 | NC(=O)NN=Cc1ccc([N+](=O)[O-])o1 | inactive | –
15 | O=C(O)c1ccc2c(c1)nc(C(=O)NC1CCN(C3CC3)CC1)n2Cc1cc(-c2ccc(Cl)s2)on1 | inactive | –
16 | OCCNCCO | inactive | –
17 | CC[C@H](C)C(=O)O[C@H]1C[C@H](O)C=C2C=C[C@H](C)[C@H](CC[C@@H](O)C[C@@H](O)CC(=O)O)[C@H]21 | inactive | –
18 | COS(C)(=O)=O | inactive | –
19 | CCN(CC)C(=S)SSC(=S)N(CC)CC | inactive | –
20 | O=C1CN(N=Cc2ccc([N+](=O)[O-])o2)C(=O)N1 | inactive | –

Row | SMILES | outcome | AC50
21 | O=S1(=O)CCCO1 | inactive | –
22 | O=C(O)[C@H](O)[C@@H](O)C(=O)O | inactive | –
23 | CCCOc1ccc(S(=O)(=O)N2CCN(CC)CC2)cc1-c1nc2c(CC)n(Cc3ccccn3)nc2c(=O)[nH]1 | inactive | –
24 | c1ccc2ncccc2c1 | inactive | –
25 | OC(CCl)CCl | inactive | –
26 | O=C(O)c1cccc(C(=O)O)c1 | inactive | –
27 | Cc1ccc(S(=O)(=O)NC(=O)NN2CCCCCC2)cc1 | inactive | –
28 | COCc1nnc(-c2ccc[n+]([O-])c2)n1-c1c(Cl)c(Cl)cc2[nH]c(=O)c(=O)[nH]c12 | inactive | –
29 | NC(=O)N1c2ccccc2C=Cc2ccccc21 | inactive | –
30 | CC1(C)C(=O)N(Cl)C(=O)N1Cl | inactive | –
31 | c1ccc2cc3ccccc3cc2c1 | inactive | –
32 | OC[C@H]1O[C@@H]2O[C@H]3[C@H](O)[C@@H](O)[C@@H](O[C@H]4[C@H](O)[C@@H](O)[C@@H](O[C@H]5[C@H](O)[C@@H](O)[C@@H](O[C@H]6[C@H](O)[C@@H](O)[C@@H](O[C@H]7[C@H](O)[C@@H](O)[C@@H](O[C@H]1[C@H](O)[C@H]2O)O[C@@H]7CO)O[C@@H]6CO)O[C@@H]5CO)O[C@@H]4CO)O[C@@H]3CO | inactive | –
33 | Cn1cc[nH]c1=S | inactive | –
34 | CCCCOC(=O)c1ccccc1 | inactive | –
35 | O=C(NO)C1(NS(=O)(=O)c2ccc(Oc3ccc(F)cc3)cc2)CCOCC1 | inactive | –
36 | CCc1cccc(CC)c1N | inactive | –
37 | Cc1nc(-c2ccccn2)ncc1C(=O)Nn1cc(C)c2cc(F)ccc21 | inactive | –
38 | O=S(=O)(O)c1ccc(N=Nc2c(O)ccc3cc(S(=O)(=O)O)ccc23)cc1 | inactive | –
39 | CCCCC(CC)C(=O)OCCOCCOCCOC(=O)C(CC)CCCC (stereo not given) | inactive | –
40 | CCCCN1C(=O)[C@@H]([C@H](O)C2CCCCC2)NC(=O)C12CCN(Cc1ccc(Oc3ccc(C(=O)O)cc3)cc1)CC2 | inactive | –
